EPAC2 agonist: activates human EPAC2 exchange factor | 0.079% of 360,000 active | EPAC2 activation, biochemical qHTS; response scale: 100% = 6.5 mM cAMP response | AID 720711 | Potency, µM (titrated, usually from 154 µM), inactives show at the highest dose activation, most hits filed as activators; note: nearly all actives have a fitted effect of over 50% in size
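Compounds were added across a concentration range to EPAC2 (100 nM), RAP1B-BODIPY-GDP (250 nM) and GDP (50 uM). After 5 min at room temperature, fluorescence was recorded at 5-min intervals for 30 min.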
EPAC1 ag: EPAC1 (human) agonism; O95398; EPAC1 agonist qHTS, biochemical assay; response scale: 100% = response to 6.5 mM cAMP; Potency, µM (series often up to 154 µM), inactives show at the top dose activation, hits mostly activators; 0.073% of 360,000 active; note: nearly all actives have a fitted effect of over 60% in size
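Multi-concentration qHTS readout: loss of Rap1B-bound BODIPY-GDP fluorescence driven by 100 nM EPAC1 with excess GDP (50 uM), monitored kinetically at room temperature; agonist response expressed relative to 6.5 mM cAMP.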
EPAC2 antag: blocks human EPAC2 exchange factor. Q8WZA2. EPAC2 GEF exchange of Rap1B-BODIPY-GDP, fluorescence. Potency, µM (doses to about 114 µM), for inactives: at the top dose activity, negative = inhibition, most hits filed as inhibitors. 0.18% of 360,000 active; note: % is set by controls: 0 for no effect and ±100 for the full control effect; nearly all actives have a fitted effect of over 45% in size
EPAC1 antagonist: EPAC1 (human) antagonism. O95398. EPAC1 GEF assay, Rap1b-BODIPY-GDP exchange fluorescence. Potency, µM (doses to about 115 µM), for the others: at the highest dose activity change, negative = inhibition, hits mostly inhibitors. 0.14% of 360,000 active;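 note: plate controls were vehicle for no effect and positive control for full effect; nearly all actives have a fitted effect of over 50% in size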
USP1 inh: blocks the human USP1/UAF1 deubiquitinase complex; O94782; recombinant USP1/UAF1, Ub-Rhodamine cleavage fluorescence; 0.23% of 390,000 active; AID 743255; Potency, µM (series often up to 57.1 µM), for inactives: at the highest dose activity change, negative = inhibition, most hits filed as inhibitors; note: % is set by controls: 0 for no effect and ±100 for the full control effect; nearly all actives have a fitted effect of over 60% in size
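In this screen, compounds sit with the deubiquitinase complex (1nM) for 15 min at room temperature before Ub-Rho is added at 150nM final. Fluorescence rise is then followed for 6 reads every 60 seconds.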
* hit, by the source's call; i = inactive; ? = inconclusive; · = no result shown; [ ] = dose if it differs, or a comment. Sampled rows, rich in hits. Any-hit rate of the full collection: about 0.45%. Calls come from the whole dose curve; as a rule, active = well fitted curve in the direction sought with a large enough effect; inconclusive = small, poorly fitted or top-dose-only effect, or another doubt; inactive = no such curve, though single readings can be large; an effect the other way counts as inactive or inconclusive. Potency is the fitted concentration of half-maximal effect.

SMILES	EPAC2 agonist	EPAC1 ag	EPAC2 antag	EPAC1 antagonist	USP1 inh
COc1ccccc1Nc1sc(C(=O)c2ccc(C)cc2C)c(N)c1S(=O)(=O)c1ccccc1	·	·	·	·	-25%
Cc1ccc(S(=O)(=O)NN2C(=O)/C(=C\c3ccc(Cl)cc3)SC2=S)cc1	-2%	-4%	-21%	?	-6%
N#Cc1c(-c2ccc(F)cc2)cc(-c2ccccc2)nc1SCC(=O)NCC(=O)O	-5%	9%	13%	79µM*	-13%
Cn1c(=O)c(C#N)c(-c2ccc(F)cc2)c2cc(C(=O)c3cc(Cl)cc(Cl)c3O)cnc21	-3%	-2%	50µM*	?	-11%
Nc1ccc2nc3c(=O)n(C4CCCCC4)c(=O)[nH]c3nc2c1	45%	?	152%	-33%	102%
CCCCCCCCCCCCN1[C@@H](CC(=O)O)c2cc(F)ccc2S1(=O)=O	-22%	-40%	?	79µM*	?
Cc1ccc(CNC(=O)c2cccc3c2C(=O)c2ccc(N4CCOCC4)cc2S3(=O)=O)cc1	-1%	-26%	44%	-23%	?
CCc1ccc(NC(=O)c2cnn(-c3c(C)cccc3C)c2C2CCNCC2)cc1	·	·	·	·	-20%
Cc1ccc2c(c1)-c1nc(-c3ccc4c(c3)NC(=O)CO4)cc(-c3ccccc3)c1CO2	·	·	·	·	-26%
CC1Cc2cc(S(=O)(=O)CCC(=O)Nc3ccccc3F)ccc2N1C(=O)C1CC1 (configuration not stated)	·	·	·	·	-4%
Fc1ccc(-c2nc(Nc3cccc(C(F)(F)F)c3)nc3c2COc2ccccc2-3)cc1	·	·	·	·	-12%
COCCCNC(=O)Cn1c(=O)n(-c2ccccc2)c(=O)c2c1c1cc(OC)ccc1n2C	·	·	·	·	-8%
CCN(CC)C1=CC2=CC(=C(C#N)C#N)CCC2CC1 (configuration not stated)	100µM*	?	i	226%	i[2.29 µM]
CC(=O)NC(c1ccc(Cl)cc1)c1ccc2cccnc2c1O (configuration not stated)	9%	-2%	20µM*	-12%	8%
COc1cc(C)c2c(c1C=O)Oc1c(c(C)c(O)c3c1C(O)OC3=O)OC2=O (configuration not stated)	-2%	0%	?	-30%	16µM*
O=C1C(Nc2ccc(O)cc2)=C/C(=N/S(=O)(=O)c2cccs2)c2ccccc21	19%	10%	3%	-12%	4.5µM*
CCC(=O)N1CCCc2cc(S(=O)(=O)Nc3ccc(C)c(C)c3)ccc21	·	·	·	·	-12%
C/C(=N\NC(=O)c1cc(O)ccc1O)c1cccc(NC(=O)c2ccc(Cl)cc2)c1	19%	7%	-3%	50µM*	-12%
COc1cc(CNC(C)c2ccccc2)cc(Br)c1OCc1ccccc1 (configuration not stated)	18%	6%	-5%	-13%	-16%
Cc1ccc(N=Cc2sc(O)c3ccccc23)c(C)c1	100µM*	5%	220%	-9%	i
COc1ccc(Nc2c(-c3ccc(C)o3)nc3ccc(Cl)cn23)cc1	·	·	·	·	-3%
O=C(O)CC(C(=O)O)N1C(=O)/C(=C/c2ccc(-c3nc4ccccc4s3)o2)SC1=S (configuration not stated)	13%	5%	-18%	12%	28µM*
CCc1ccc(-n2nc(C)c3c(C(=O)Nc4cccc(C(F)(F)F)c4)cc(C)nc32)cc1	·	·	·	·	-12%
CCCC[C@@H]1C[C@H]1[C@@H](NC(=O)c1ccco1)c1ccc(Cl)cc1	2%	-20%	8.9µM*	-19%	-22%
CCN(CC)c1ccc(/C=C(/C#N)C(=O)NC(C)C)o1	11%	13%	-13%	12%	25µM*
SMILES	EPAC2 agonist	EPAC1 ag	EPAC2 antag	EPAC1 antagonist	USP1 inh
O=C(O)c1cccc(N2C(=O)c3cc([N+](=O)[O-])cc4cc([N+](=O)[O-])cc(c34)C2=O)c1	7%	-4%	50µM*	-10%	-20%
CCn1cc(/C=C/c2cc[n+](C)cc2)c2ccccc21	?	-7%	45%	6%	?
Oc1ccc(NCc2ccc(OCc3ccccc3)cc2)cc1	20%	9%	-16%	?	3.2µM*
Cc1ccc(NC(=O)CN2C(=O)C3(SCC(=O)N3c3ccc(F)c(F)c3)c3ccccc32)c(C)c1 (configuration not stated)	·	·	·	·	-35%
Cc1nc(SCC(=O)Nc2ccccc2C)cc(-c2ccccc2)n1	·	·	·	·	-7%
CCOC(=O)c1c(C)[nH]c(C)c1S(=O)(=O)NCC(=O)N1CCN(c2cccc(C)c2)C(C)C1 (configuration not stated)	·	·	·	·	-6%
Cc1ccc(-c2onc(C)c2C)cc1S(=O)(=O)NCc1ccco1	·	·	·	·	12%
CC1CCN(C(=O)CSc2nnc(CN3CCOCC3)n2-c2ccccc2)CC1	-6%	9%	2%	32µM*	-1%
CCCCN(C)C1=CC2=CC(=C(C#N)C#N)CCC2CC1 (configuration not stated)	41%	?	117%	i	i[2.29 µM]
Cc1cc(C=C2C(=O)c3ccccc3C2=O)c(C)n1-c1ccc(Cl)cc1	-176%	-8%	79µM*	0%	-9%
Cn1c(=O)c(N)c2c3c(c(Br)ccc31)C(=O)c1ccccc1-2	?	112µM*	30%	31%	244%
Cc1nc2nncn2c(NCc2ccc(Cl)cc2)c1C	·	·	·	·	-3%
CCC(C(=O)NC1CCCC1)N(C(=O)c1snc(C(N)=O)c1N)c1ccc(OC)c(OC)c1 (configuration not stated)	4%	12%	-5%	4%	1%
COc1ccc(C(CC(=O)N2CCOCC2)c2c(OC)cc(OC)c3c(-c4ccccc4)cc(=O)oc23)cc1 (configuration not stated)	6%	-9%	50µM*	5%	-17%
O=C1C(=Cc2ccc(Cl)cc2)CCc2ccccc21	9%	4%	-26%	-8%	·
CC[n+]1c(/C=C/C=C/N(C(C)=O)c2ccccc2)sc2ccccc21	100µM*	?	92%	18%	32µM*
COc1ccc(NC(=S)Nc2ccc3nsnc3c2)cc1	24%	12%	?	?	5.6µM*
COc1cc2c(c(OC)c1OC)C(c1ccc3c(c1)OCO3)CC(=O)O2 (configuration not stated)	12%	4%	40µM*	-1%	-18%
O=C(O)CN1C(=O)/C(=C\c2cc(Br)ccc2OCc2ccc([N+](=O)[O-])cc2)SC1=S	-9%	-7%	?	?	?
COc1ccc([N+](=O)[O-])cc1NC(=S)Nc1ccccc1	7.9µM*	0%	6%	-2%	-26%
O=C(Nc1ccc(N2CCOCC2)c2nonc12)C1CCCC1	-5%	-5%	3%	-11%	?
O=C(Nc1nc2c(s1)CN(Cc1ccccc1)CC2)c1cccc(S(=O)(=O)N2CCc3ccccc32)c1	19%	?	34%	27%	28µM*

Bioassay records from PubChem.
